# “And” between values parts separate entries of the source, which are not always exact repeats. Equal entries are not always repeated. Some compounds were tested as several samples or in several runs, with calls that do not always agree. The source made the active and inactive calls. The calls were made as follows: active = hit-call score of the fitted dose curve at least 0.9, where 1 is the maximum; inactive = score below 0.9.
# Assay: ATG_ISRE_CIS: Attagene CIS-FACTORIAL HepG2 Assay for human Interferon Regulatory Factor 1 (IRF1) binding to an Interferon-Stimulated Response Element (ISRE) (AID 2282948)
# Conditions: HepG2 ISRE cis-reporter (Attagene), mRNA transcription readout; actives raise or lower the signal
# Experimental: ATG_CIS is a cell-based, multiplexed-readout assay that uses HepG2, a human liver cell line, with measurements taken at 24 hours after chemical dosing in a 24-well plate.ATG_ISRE_CIS is one of 52 assay component(s) measured or calculated from the ATG_CIS assay. It is designed to make measurements of mRNA induction, a form of inducible reporter, as detected with fluorescence intensity signals by Reverse transcription polymerase chain reaction (RT-PCR) and Capillary electrophoresis technology.Data from the assay component ATG_ISRE_CIS was analyzed into 1 assay endpoint. This assay endpoint, ATG_ISRE_CIS, was analyzed with bidirectional fitting relative to DMSO as the negative control and baseline of activity. Using a type of inducible reporter, measures of mRNA for gain or loss-of-signal activity can be used to understand the reporter gene at the transcription factor-level as they relate to the gene IRF1. Furthermore, this assay endpoint can be referred to as a primary readout, because this assay has produced multiple assay endpoints where this one serves a reporter gene function. To generalize the intended target to other relatable targets, this assay endpoint is annotated to the dna binding intended target family, where the subfamily is interferon regulatory factors.
# Human liver HepG2 cells are transiently transfected with multiple reporter transcription units (MRTUs) in 6-well plates using FuGene 6 reagent (Roche; 3 ml FuGene/1 mg DNA). The MRTU constructs are regulated by a cis-regulating element (promoter). […] A major difference between the CIS and TRANS system is that in CIS activities of endogenous TFs are measured, whereas the TRANS assay evaluates changes in activities of exogenous, chimeric NR-Gal4 proteins. […] At the end of 24 hour incubation, total RNA was isolated using TriZol reagent (Invitrogen). The isolated RNA is then reverse-transcribed using oligo(dT) primer and Mo-MLV reverse transcriptase (Invitrogen) with DNAse I (Ambion) treatment for 30 min. The one-tenth of the produced cDNA was amplified by PCR using Taq DNA polymerase (Invitrogen) and two reporter sequence-specific primers. The PCR products were fluorescently labeled by primer extension with 6-arboxyfluorescein (6-FAM) 5'-labeled reporter sequence-specific primer (2 min at 95 C, 20 s at 68 C and 10 min at 72 C) and these products were digested with 5U of HpaI (New England Biolabs) for 2h at 37 C. The fragments were purified using Qiaquick PCR columns (Qiagen), analyzed on an ABI 3130xL genetic analyzer (Applied Biosystems) with peak positions identified by using a set of X-rhodamine (ROX)-labeled MapMarker1000 molecular weight standards (BioVentures). The raw capillary electrophoresis data was processed using Attagraph software (Attagene).
SMILES,outcome,AC50
CC/C=C\CCCCO,inactive,–
CC(=O)Nc1cc(S(=O)(=O)O)cc2cc(S(=O)(=O)O)c(N=Nc3ccccc3)c(O)c12,inactive,–
C=CC(O)CCCCC (stereo not given),inactive,–
CNC(=C[N+](=O)[O-])NCCSCc1ccc(CN(C)C)o1,inactive,–
ClCCOCCOCCCl,inactive,–
CCCCCCCCCCOC(=O)c1ccccc1C(=O)OCCCCCCCC,inactive,–
CCCCC/C=C\C=C\C(=O)OCC,–,56.3 µM (active)
O=C(O)C1=NN(c2ccc(S(=O)(=O)O)cc2)C(=O)C1,inactive,–
CCC(=O)OC/C=C(\C)CCC=C(C)C,inactive,–
CCCC1CCC(=O)CC1,inactive,–
Nc1ccc(N)c([N+](=O)[O-])c1,inactive,–
Nc1cc([N+](=O)[O-])ccc1C(=O)O,inactive,–
CC(CO)(CO)[N+](=O)[O-],inactive,–
C=CC(C)(CCC=C(C)C)OC(=O)CC (stereo not given),inactive,–
C1COCO1,inactive,–
c1ccc(Cc2ccccc2)cc1,inactive,–
C=CC(C)CCCC(C)(C)O (stereo not given),inactive,–
CCCCCCCOC(C)=O,inactive,–
O=C1CCCCCCCCCCCC(=O)OCCO1,inactive,–
CCCCCCC(O)CCOC(C)=O (stereo not given),inactive,–

SMILES,outcome,AC50
Cc1ccc(C(C)(C)O)cc1,inactive,–
OC[C@H]1O[C@@H](O[C@H]2[C@H](O)[C@@H](O)[C@H](O)O[C@@H]2CO)[C@H](O)[C@@H](O)[C@H]1O,inactive,–
NC(=O)NC(N)=O,inactive,–
CC1(C)[C@H](C=C(Cl)Cl)[C@H]1C(=O)OCc1cccc(Oc2ccccc2)c1,inactive,–
CC(=O)C1=C(C)[C@@H]2C[C@@]3(C1)[C@H](C)CC[C@H]3C2(C)C,–,73.2 µM (active)
NC(N)=S,inactive,–
CCCCCCCCOS(=O)(=O)O,inactive,–
COc1ccccc1NC(=O)CC(C)=O,inactive,–
Brc1cc(Br)cc(Br)c1,inactive,–
CC(C)N1C(=O)c2ccccc2C1=O,inactive,–
CC1(C)CC(=O)CC(C)(C)N1,inactive,–
CCCOC(=O)CC,inactive,–
CC(=O)c1ccc(C)cc1,inactive,–
C#C[C@]1(O)CC[C@H]2[C@@H]3CCc4cc(O)ccc4[C@H]3CC[C@@]21C,inactive,33.4 µM (active) and 27.3 µM (active)
CC(=O)OC(C)(C)C1CC=C(C)CC1 (stereo not given),inactive,–
CC1=CC(O)CC(C)(C)C1 (stereo not given),inactive,–
c1ccc2scnc2c1,inactive,–
O=S(=O)(O)c1cc(S(=O)(=O)O)c2c(N=Nc3ccccc3)c(O)ccc2c1,inactive,–
NCCN1CCNCC1,inactive,–
